Data as given in the supplement of paper PMC11732987, “Enantioselective OTUD7B fragment discovery through chemoproteomics screening and high-throughput optimisation” (Communications Chemistry, 2025).
Values without a mark were called inactive.

What was measured:
Experiment in all cases: log2 ratio of Biotin-Ahx-Ub-VS probe labelling (fragment/DMSO); higher = less target engagement (more negative = stronger competition), active = hit call of the paper (q ≤ 0.05, log2 ratio ≤ -1)
Details in all cases: compound concentration: 200 uM; treatment time: 3 h
[1] = molecular target: USP9X (UniProt Q93008)
Sequence of USP9X (Q93008 whole entry, the tested form may be a part): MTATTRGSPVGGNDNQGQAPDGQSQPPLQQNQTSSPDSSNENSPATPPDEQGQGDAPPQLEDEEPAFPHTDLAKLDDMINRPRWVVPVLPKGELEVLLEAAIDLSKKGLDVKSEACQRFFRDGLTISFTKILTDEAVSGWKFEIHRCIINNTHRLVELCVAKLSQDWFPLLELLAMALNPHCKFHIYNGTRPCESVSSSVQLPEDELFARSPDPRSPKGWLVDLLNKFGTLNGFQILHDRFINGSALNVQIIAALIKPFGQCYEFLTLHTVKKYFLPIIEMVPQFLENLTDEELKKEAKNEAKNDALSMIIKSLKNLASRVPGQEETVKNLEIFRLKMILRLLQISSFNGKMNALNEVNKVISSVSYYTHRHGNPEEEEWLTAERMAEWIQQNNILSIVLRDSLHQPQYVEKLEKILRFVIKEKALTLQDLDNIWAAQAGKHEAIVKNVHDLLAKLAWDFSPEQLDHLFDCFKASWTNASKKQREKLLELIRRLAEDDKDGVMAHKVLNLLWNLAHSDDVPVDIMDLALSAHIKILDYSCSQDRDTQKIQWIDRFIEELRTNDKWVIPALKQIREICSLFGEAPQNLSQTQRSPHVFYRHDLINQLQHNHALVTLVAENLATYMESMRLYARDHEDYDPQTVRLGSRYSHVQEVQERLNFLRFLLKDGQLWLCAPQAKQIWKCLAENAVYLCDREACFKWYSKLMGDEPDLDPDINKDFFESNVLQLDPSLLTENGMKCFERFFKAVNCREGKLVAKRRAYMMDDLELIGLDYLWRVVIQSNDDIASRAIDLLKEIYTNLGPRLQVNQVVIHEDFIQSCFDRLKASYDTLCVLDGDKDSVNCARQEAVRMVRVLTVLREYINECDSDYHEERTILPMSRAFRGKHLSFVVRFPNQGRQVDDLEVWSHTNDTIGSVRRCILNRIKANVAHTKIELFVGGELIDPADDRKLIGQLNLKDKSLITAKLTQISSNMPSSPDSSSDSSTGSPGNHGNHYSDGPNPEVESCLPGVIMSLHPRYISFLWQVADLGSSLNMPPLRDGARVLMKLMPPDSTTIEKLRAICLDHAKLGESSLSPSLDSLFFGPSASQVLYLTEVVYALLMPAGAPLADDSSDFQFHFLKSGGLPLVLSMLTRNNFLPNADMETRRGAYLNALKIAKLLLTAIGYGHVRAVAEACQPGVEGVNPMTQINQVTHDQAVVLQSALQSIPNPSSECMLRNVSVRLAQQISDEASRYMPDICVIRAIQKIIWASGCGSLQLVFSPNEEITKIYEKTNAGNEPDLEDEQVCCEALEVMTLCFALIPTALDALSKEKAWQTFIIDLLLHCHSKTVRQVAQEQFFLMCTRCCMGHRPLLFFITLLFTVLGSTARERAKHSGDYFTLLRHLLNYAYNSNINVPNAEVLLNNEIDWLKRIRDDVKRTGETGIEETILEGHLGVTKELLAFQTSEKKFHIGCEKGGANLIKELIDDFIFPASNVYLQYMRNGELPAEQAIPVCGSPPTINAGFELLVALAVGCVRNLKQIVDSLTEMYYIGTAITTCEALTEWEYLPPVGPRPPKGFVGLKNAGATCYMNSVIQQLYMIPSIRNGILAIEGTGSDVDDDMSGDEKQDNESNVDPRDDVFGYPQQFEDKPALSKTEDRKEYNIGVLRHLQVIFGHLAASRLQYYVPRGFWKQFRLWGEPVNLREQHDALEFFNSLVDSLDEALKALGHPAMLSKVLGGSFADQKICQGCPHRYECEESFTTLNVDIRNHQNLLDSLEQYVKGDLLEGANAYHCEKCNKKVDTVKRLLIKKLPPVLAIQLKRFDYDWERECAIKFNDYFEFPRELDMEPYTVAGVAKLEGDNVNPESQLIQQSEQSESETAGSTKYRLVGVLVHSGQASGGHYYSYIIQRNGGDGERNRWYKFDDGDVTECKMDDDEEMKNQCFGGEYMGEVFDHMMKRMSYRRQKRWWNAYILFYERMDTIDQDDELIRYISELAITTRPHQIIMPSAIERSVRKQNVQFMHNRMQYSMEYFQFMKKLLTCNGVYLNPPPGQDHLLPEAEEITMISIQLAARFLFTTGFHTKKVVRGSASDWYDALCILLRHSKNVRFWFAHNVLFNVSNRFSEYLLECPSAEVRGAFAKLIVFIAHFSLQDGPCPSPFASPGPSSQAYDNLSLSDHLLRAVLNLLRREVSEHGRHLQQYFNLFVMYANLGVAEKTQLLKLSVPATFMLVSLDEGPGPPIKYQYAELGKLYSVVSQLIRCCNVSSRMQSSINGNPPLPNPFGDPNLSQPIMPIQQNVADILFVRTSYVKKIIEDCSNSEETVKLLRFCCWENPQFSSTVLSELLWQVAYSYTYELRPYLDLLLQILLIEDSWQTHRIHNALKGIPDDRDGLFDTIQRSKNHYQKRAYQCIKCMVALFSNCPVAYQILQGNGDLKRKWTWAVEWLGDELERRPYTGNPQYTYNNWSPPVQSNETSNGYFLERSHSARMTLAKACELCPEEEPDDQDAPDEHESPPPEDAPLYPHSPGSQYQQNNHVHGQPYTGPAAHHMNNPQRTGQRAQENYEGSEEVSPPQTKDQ
Outline: (§1)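 HEK293T lysate (495 µg per sample, in Tris/CHAPS/IGEPAL buffer with protease inhibitors) was treated in triplicate with fragment at 200 µM or with DMSO for 3 h. It was then treated with Biotin-Ahx-Ub-VS (0.5 µM final) for 1 h. Labelled DUBs were NeutrAvidin-enriched, digested with LysC and trypsin, and run by diaPASEF LC-MS/MS. Spectronaut label-free quantities were global-median-normalised. Values are average log2 ratios fragment/DMSO by unpaired t-test, using proteins with ≥2 unique peptides.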

[2] = molecular target: UniProt O00487
Sequence of UniProt O00487 (O00487 whole entry): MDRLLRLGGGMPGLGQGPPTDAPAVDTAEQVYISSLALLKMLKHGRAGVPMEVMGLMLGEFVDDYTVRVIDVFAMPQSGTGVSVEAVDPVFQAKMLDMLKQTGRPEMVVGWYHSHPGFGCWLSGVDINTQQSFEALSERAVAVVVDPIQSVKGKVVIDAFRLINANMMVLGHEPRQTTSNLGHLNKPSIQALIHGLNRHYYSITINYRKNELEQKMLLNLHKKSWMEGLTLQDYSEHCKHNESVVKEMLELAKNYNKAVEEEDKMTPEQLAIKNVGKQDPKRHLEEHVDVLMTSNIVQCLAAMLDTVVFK
Outline: as §1

[3] = molecular target: UniProt O00507
Outline: as §1

[4] = molecular target: UniProt P51784
Sequence of UniProt P51784 (P51784 whole entry): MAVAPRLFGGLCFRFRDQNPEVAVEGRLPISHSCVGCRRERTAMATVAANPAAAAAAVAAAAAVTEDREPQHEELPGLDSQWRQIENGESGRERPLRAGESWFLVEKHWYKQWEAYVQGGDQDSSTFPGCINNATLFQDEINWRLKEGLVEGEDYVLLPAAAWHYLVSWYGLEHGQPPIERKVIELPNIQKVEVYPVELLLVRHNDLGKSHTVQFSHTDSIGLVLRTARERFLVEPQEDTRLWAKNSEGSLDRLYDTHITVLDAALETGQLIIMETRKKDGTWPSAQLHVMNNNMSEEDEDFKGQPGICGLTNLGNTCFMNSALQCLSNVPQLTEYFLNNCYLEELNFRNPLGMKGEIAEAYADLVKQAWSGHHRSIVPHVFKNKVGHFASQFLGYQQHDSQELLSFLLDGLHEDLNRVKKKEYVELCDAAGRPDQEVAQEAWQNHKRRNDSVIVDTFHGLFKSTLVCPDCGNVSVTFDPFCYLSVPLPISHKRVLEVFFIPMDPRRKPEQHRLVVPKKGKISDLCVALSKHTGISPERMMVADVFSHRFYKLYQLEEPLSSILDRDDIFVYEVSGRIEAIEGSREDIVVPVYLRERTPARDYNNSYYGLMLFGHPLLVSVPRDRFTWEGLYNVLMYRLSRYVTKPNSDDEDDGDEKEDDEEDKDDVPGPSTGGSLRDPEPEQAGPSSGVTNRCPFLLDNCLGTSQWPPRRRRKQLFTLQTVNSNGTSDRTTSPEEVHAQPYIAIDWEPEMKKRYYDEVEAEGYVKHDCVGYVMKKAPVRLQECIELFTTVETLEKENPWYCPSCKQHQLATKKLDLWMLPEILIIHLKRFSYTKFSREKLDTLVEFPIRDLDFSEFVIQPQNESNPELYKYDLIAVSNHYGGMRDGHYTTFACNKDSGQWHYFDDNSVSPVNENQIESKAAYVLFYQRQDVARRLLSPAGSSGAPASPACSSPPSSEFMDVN
Outline: as §1

[5] = molecular target: T1, UniProt Q5T2D3
T1 sequence (whole entry): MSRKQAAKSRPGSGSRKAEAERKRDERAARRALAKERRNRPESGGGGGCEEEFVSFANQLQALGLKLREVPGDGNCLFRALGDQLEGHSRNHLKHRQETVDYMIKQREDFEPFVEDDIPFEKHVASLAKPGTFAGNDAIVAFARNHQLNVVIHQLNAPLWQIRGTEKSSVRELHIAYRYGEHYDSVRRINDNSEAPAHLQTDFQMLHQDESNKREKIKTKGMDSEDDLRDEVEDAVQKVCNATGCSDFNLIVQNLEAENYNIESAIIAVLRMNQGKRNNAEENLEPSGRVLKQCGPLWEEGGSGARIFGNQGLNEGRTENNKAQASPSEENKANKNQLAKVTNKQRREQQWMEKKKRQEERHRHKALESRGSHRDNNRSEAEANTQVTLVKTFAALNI
Outline: as §1

[6] = molecular target: T2, UniProt Q8TE49
T2 sequence (whole entry): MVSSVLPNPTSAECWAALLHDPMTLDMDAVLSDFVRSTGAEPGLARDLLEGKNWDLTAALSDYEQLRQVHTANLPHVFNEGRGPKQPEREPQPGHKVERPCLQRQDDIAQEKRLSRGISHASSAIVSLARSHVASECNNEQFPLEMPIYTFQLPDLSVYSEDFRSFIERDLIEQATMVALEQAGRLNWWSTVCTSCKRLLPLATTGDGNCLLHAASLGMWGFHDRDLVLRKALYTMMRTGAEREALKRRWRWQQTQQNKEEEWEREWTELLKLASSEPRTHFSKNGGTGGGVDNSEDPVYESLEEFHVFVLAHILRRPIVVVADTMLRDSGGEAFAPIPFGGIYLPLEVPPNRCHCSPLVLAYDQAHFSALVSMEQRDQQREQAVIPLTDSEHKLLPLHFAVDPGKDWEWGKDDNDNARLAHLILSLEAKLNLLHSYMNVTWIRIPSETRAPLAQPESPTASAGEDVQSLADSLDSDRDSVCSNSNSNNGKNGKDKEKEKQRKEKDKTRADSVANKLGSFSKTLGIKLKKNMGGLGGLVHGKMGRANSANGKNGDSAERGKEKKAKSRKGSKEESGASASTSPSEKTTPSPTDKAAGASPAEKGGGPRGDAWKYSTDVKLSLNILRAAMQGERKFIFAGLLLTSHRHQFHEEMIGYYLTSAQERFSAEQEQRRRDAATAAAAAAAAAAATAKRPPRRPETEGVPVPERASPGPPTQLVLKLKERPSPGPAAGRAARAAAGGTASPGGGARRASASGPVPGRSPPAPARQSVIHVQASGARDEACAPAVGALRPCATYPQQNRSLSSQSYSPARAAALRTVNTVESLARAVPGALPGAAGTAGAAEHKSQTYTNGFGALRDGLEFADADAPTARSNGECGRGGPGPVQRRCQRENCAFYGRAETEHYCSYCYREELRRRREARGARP
Outline: as §1

[7] = molecular target: T3, UniProt Q9P2H5
T3 sequence (whole entry): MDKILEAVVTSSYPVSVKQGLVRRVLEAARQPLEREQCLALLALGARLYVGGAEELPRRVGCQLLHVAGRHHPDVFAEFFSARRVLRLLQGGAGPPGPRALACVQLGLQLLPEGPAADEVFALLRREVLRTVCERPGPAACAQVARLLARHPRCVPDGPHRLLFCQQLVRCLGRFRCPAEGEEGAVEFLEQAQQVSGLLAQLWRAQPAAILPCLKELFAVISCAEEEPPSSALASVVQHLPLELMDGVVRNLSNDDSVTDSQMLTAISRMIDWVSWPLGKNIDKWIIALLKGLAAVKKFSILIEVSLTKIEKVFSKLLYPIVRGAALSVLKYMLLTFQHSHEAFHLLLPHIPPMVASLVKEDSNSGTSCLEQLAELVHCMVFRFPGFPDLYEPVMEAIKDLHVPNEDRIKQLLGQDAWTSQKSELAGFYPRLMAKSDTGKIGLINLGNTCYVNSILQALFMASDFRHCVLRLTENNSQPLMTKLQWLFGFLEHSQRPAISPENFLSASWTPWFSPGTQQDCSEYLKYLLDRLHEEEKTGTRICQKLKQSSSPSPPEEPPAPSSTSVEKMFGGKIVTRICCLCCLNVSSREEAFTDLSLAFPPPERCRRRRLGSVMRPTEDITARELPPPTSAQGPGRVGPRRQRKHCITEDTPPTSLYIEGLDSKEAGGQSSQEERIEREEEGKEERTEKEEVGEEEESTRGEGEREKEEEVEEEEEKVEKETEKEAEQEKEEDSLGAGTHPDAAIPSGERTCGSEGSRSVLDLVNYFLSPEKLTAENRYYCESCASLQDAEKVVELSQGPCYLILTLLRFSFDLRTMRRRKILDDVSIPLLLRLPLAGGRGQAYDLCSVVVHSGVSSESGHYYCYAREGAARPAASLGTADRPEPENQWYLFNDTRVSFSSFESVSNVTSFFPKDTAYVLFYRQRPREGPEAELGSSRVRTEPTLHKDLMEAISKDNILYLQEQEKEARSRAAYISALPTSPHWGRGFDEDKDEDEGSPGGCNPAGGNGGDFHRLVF
Outline: as §1

[8] = molecular target: T4, UniProt Q9UGI0
T4 sequence (whole entry): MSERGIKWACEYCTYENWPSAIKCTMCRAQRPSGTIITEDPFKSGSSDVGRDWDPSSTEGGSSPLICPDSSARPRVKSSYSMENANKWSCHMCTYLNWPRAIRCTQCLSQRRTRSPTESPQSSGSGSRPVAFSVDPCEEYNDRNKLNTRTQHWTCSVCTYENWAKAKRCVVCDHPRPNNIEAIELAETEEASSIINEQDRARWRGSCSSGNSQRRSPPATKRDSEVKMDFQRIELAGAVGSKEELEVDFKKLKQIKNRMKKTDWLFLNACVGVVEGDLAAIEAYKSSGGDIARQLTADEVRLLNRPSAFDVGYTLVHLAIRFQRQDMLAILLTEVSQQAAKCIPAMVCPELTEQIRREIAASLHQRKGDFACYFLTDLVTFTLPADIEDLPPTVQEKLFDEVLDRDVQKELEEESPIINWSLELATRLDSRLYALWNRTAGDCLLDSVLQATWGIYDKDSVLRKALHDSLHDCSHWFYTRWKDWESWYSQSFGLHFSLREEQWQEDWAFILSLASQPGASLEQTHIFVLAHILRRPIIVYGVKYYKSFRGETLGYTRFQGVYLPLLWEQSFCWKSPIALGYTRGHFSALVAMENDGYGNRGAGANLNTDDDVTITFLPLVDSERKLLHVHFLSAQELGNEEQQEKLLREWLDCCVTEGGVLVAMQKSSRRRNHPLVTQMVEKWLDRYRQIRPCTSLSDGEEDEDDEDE
Outline: as §1

[9] = molecular target: T5, YOD1 (UniProt Q5VVQ6)
T5 sequence (whole entry): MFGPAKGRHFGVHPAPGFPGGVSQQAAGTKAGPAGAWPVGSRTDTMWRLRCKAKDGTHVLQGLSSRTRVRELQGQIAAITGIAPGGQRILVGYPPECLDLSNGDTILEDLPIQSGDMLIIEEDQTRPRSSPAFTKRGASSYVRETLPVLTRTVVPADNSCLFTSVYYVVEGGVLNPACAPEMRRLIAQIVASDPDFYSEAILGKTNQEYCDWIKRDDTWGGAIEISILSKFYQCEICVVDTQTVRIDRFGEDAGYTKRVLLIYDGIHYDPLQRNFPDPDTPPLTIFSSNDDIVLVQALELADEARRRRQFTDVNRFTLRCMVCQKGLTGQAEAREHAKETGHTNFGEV
Outline: as §1

Structure (SMILES): Cl.O=C(CCl)N1CCc2ncncc2C1
- log2 ratio of Biotin-Ahx-Ub-VS probe labelling [1]: -0.425
- log2 ratio of Biotin-Ahx-Ub-VS probe labelling [2]: -0.0759
- log2 ratio of Biotin-Ahx-Ub-VS probe labelling [3]: -0.362
- log2 ratio of Biotin-Ahx-Ub-VS probe labelling [4]: 0.0954
- log2 ratio of Biotin-Ahx-Ub-VS probe labelling [5]: -0.274
- log2 ratio of Biotin-Ahx-Ub-VS probe labelling [6]: -0.964
- log2 ratio of Biotin-Ahx-Ub-VS probe labelling [7]: -0.288
- log2 ratio of Biotin-Ahx-Ub-VS probe labelling [8]: -1.57 (active)
- log2 ratio of Biotin-Ahx-Ub-VS probe labelling [9]: 0.055
